This is one part of a sample in which hits are shown more often than they occur.
Glioma ERSR ind = induces the endoplasmic reticulum stress response in human glioma cells. U87-MG GRP78 promoter luciferase reporter, 16 h. Potency, µM, for the others: at the top dose activation, usual class: activators. 0.02% of 420,000 active; further: series mostly up to about 76 µM; % of control where 0% means no effect; nearly all actives have a fitted effect of over 35% in size
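Stably transfected U87-MG human glioma cells carrying a GRP78-based luminescent sensor were seeded at 1000 cells/well, pin-dosed with compounds and incubated 16 h. Luciferase reagent was then added, and end-point luminescence was read after 10 min at room temperature.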
12-LOX inh = blocks human arachidonate 12S-lipoxygenase | P18054 | purified 12hLO, xylenol orange hydroperoxide absorbance | Potency, µM (doses to about 108 µM), inactives show at the highest dose activity change, negative = inhibition, hits mostly inhibitors | 1.1% of 580,000 active; further: on the % scale 0 is the no-effect control and ±100 the full control effect
Target sequence (P18054 whole entry, looked up): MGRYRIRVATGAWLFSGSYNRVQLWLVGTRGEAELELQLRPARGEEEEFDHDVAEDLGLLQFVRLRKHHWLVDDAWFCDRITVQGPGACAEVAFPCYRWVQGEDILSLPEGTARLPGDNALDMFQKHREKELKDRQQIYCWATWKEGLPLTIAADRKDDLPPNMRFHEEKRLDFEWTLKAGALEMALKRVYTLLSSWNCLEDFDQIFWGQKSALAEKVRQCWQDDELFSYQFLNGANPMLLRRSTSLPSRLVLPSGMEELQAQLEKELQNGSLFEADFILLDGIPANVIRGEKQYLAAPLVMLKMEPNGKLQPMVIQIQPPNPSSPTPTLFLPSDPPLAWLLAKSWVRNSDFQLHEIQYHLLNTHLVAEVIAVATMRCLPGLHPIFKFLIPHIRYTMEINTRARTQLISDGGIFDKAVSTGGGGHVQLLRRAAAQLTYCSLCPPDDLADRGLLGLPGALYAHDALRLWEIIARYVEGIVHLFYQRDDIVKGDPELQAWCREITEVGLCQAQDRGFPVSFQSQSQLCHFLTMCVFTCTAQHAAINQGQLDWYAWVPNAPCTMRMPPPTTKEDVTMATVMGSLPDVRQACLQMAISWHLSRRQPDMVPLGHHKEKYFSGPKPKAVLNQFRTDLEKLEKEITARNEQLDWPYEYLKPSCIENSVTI
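Hydroperoxide product was detected by ferrous iron/xylenol orange as the 573 to 405 nm absorbance ratio. Arachidonic acid at 40 uM (final) was turned over for 30 min at room temperature by 150 nM human 12hLO, pH 7.0 Hepes buffer, after 15 min compound preincubation.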
Sfp inh = blocks B. subtilis Sfp PPTase activity. Biochemical Sfp PPTase activity, qHTS. Potency, µM, inactives show largest response in the series, negative = inhibition, hits mostly inhibitors. 3.5% of 310,000 active. AID 1490;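 further: the enzyme is Sfp with the accession as filed and its product quenches rhodamine fluorescence; 0% = enzyme reaction without inhibitor and -100% = no enzyme wells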
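Fluorescence-quenching assay with 15 nM Sfp, 5 uM rhodamine-CoA and 12.5 uM BHQ-2-labelled ybbR peptide in pH 7.6 Hepes/MgCl2 buffer. Enzyme was pre-incubated with compound for 15 min at room temperature. Rate was taken from the 30-min fluorescence change (525/598 nm).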
G9a block = inhibitors of human histone lysine methyltransferase G9a; 8.8% of 350,000 active; Q96KQ7; Potency, µM (series often up to 102 µM), inactives show at the top dose activity, negative = inhibition, usual class: inhibitors; G9a H3K9 monomethylation, AlphaScreen, 2 h; further: on the % scale 0 is the no-effect control and ±100 the full control effect; nearly all actives have a fitted effect of over 75% in size
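Readings reflect AlphaScreen signal from monomethyl-H3K9 antibody detection. HMT at 20 nM; substrate b-H3K9 500 nM; cofactor SAM 20 uM; 2 h RT reaction; compounds tested as titrations in qHTS with 15 min preincubation.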
VDR inh = inhibitors of human vitamin D receptor; P11473; VDR-SRC2-3 peptide fluorescence polarization, 2 h; Potency, µM, inactives show max response, negative = inhibition, usual class: inhibitors; 0.93% of 400,000 active; AID 504847; further: on the % scale 0 is the no-effect control and ±100 the full control effect
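FP read-out; VDR + SRC2-3 coactivator peptide; 23 nl compound by pintool; 2 h RT incubation; reagents held at 4 deg C, protected from light.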
* marks the source's active call; other numbers are inactive results; i = inactive; ? = inconclusive; . = no result shown; ! = a repeat was not active; [ ] = remark or other dose. The call rests on the fitted dose curve; in most records, active means well fitted curve in the direction sought with a large enough effect; inconclusive means small, poorly fitted or top-dose-only effect, or another doubt; inactive means no such curve, though single readings can be large; an effect the other way counts as inactive or inconclusive. Potency means the concentration at half of the fitted maximal effect.

SMILES | Glioma ERSR ind | 12-LOX inh | Sfp inh | G9a block | VDR inh
S=C(Nc1ccc(Oc2ccc(NC(=S)NC3CCCCC3)cc2)cc1)NC1CCCCC1 | -3% | 11µM* | 19% | 12%[59 µM] | -3%
Cc1ccc2c(c1)-c1c(ssc1=S)C(C)(C)N2C(=O)c1ccco1 | -4% | ? | 20µM* | 2µM* | -58%
CC(=O)c1ccc(N2C(=NC(=O)C3CCCO3)SC3CS(=O)(=O)CC32)cc1 (configuration not stated) | -3% | 19% | 14% | -2% | 5%
CC1CC(C)(C)NC(=S)N1CCC(=O)N1CCc2ccccc2C1 (configuration not stated) | -2% | 40µM* | -20% | ? | 7%
CC(Sc1n[nH]c(-c2cccs2)n1)C(=O)Nc1c(F)cccc1F (configuration not stated) | . | -25% | . | . | .
CC(N(C)C(=O)CCc1ccco1)C(C)(C)C (configuration not stated) | . | -21% | . | . | .
COc1ccc(NC(=S)N2CCN(c3ncccn3)CC2)c(OC)c1 | -3% | ? | 50µM* | -35% | -1%
Cc1cc(N2CCCCCC2)n2nc(-c3ccccc3)c(C)c2n1 | . | 15% | . | . | .
CN(Cc1ccccc1)Cc1cc(=O)oc2ccccc12 | -1% | -23% | . | . | .
CCOC(=O)c1ccc(-n2c(CN3CCN(CC)CC3)nc3ccc([N+](=O)[O-])cc3c2=O)cc1 | 6% | ? | -6% | 56µM* | 11%
CN(C)Cc1cc(C(C)(C)C)c(O)c(C(C)(C)C)c1 | -4% | 0% | 5% | 50µM* | -1%
O=C(c1ccc(Cl)cc1)N1CC2(CCN(C3COC3)C2)Cc2ccccc21 (configuration not stated) | . | 40µM* | . | . | .
CCCCCCCCCCCCCCCC(=O)OCC(O)C1OC(=O)C(O)=C1O (configuration not stated) | -3% | . | ? | ? | 5µM*
O=C(O)c1ccc(COc2ccccc2/C=N/O)cc1 | . | -2% | . | . | .
Cc1ccc(Oc2nc3ccccn3c(=O)c2/C=C(\C#N)c2nc3ccccc3s2)c(C)c1 | -1% | 4µM* | . | 2.5µM* | ?
Cn1ccnc1CN1CCC2(CC1)OC(=O)N(Cc1ccccc1F)C2(C)c1ccccc1 (configuration not stated) | . | 40% | . | . | .
Cc1cc(F)ccc1NC(=O)c1nc2ccccc2nc1N1CCOCC1 | . | -4% | . | . | .
CCCSC1=N/C(=C\C=C\c2ccco2)C(=O)S1 | 0% | ? | 32µM* | 14µM* | ?
O=C(NCCCN1CCOCC1)c1cccc(S(=O)(=O)NCc2ccccc2)c1 | -2% | -10% | . | -2% | -15%
COC(=O)c1ccc(CSc2nnc3sc4ccccc4n23)o1 | -6% | 109% | -1% | 50µM* | -10%
CCN(Cc1ccccc1)C(=O)C1CCN(CC2CC=CCC2)CC1 (configuration not stated) | -5% | ? | 9% | 7.9µM* | -11%
COC(=O)C1(C(=O)OC)CC2=C[C@H](CC2=O)Cc2ccccc2[C@@H]1C[N+](=O)[O-] | . | . | -14% | . | 50µM*!
CC(C)Sc1nc2c(c(=O)[nH]c(=O)n2C)n1CC(O)COc1ccccc1 (configuration not stated) | -1% | -13% | ? | 22µM* | 3%
COc1ccc(-c2csc(NC(=O)CSc3nnc(Nc4ccccc4C)s3)n2)cc1 | -1% | -9% | 16% | 11µM* | 17%
CN1CCc2c(sc3c2C(=O)NC(c2ccc(-c4cccc(Cl)c4)o2)N3)C1 (configuration not stated) | -1% | . | 50µM* | . | 6%
SMILES | Glioma ERSR ind | 12-LOX inh | Sfp inh | G9a block | VDR inh
Cc1c(Cc2ccc3c(c2)OCO3)sc(NC(=O)c2ccccc2)c1C(N)=O | -6% | ? | ? | 32µM* | -4%
O=S(=O)(Nc1ccccc1)c1ccc(NS(=O)(=O)c2c(F)cccc2F)cc1 | -3% | ? | 8% | 50µM* | -12%
CC(N)(C(=O)O)c1ccc(C(=O)O)cc1 (configuration not stated) | -5% | 6% | 56µM* | 17%[12.7 µM] | 2%
CCC(C)NC(=O)Cc1c(C)nc2ccccc2c1C (configuration not stated) | . | -12% | . | . | .
COc1ccc2c(c1)N(C)/C(=C/c1cccc[n+]1C)S2 | -4% | ? | -11% | 35µM* | 13%
CCN(CC)C(=O)C1CCCN(Cc2ccc(OC)c(C)c2)C1 (configuration not stated) | -3% | ? | -9% | -49%[12.7 µM] | -7%
C(#Cc1ccccc1)C[N+]1(CC#Cc2ccccc2)CCCCC1 | -4% | -1% | 13% | -33% | 15%
O=C(CSc1nnnn1-c1ccc(F)cc1)c1ccc(O)c(O)c1 | -1% | 14µM* | 2% | ? | 12%
Cc1ccc(S(=O)(=O)Oc2ccccc2/C=C2\SC(=O)NC2=O)cc1 | -3% | -21% | 17% | 50µM* | -14%
O=C(NN1C(=O)C2C3C=CC(O3)C2C1=O)c1cccc(O)c1 (configuration not stated) | -5% | -2% | 45µM* | 7.9µM* | -16%
Cc1ccsc1C1NC(=O)c2c(sc3c2CCN(C)C3)N1 (configuration not stated) | -1% | 194%[57.4 µM] | 5% | 40µM* | ?
COc1ccccc1N1CCN(C(=O)c2cc(-c3ccco3)on2)CC1 | 0% | ? | 2% | 45µM* | 0%
Cc1cc(C)cc(C(=O)NC(=S)Nc2ccc3c(c2)OCCO3)c1 | 5% | 6.3µM* | 9% | 25µM* | -7%
COCc1cc(=O)n2[nH]c(-c3ccsc3-n3c(C)ccc3C)cc2n1 | -4% | ? | 56µM* | -34%[59 µM] | 0%
CC(=O)c1ccc(N2CCN(C(=O)CCN3C(=S)NC(C)(C)CC3C)CC2)cc1 (configuration not stated) | 0% | -21% | 8% | 1% | -9%
Cc1onc(-c2ccccc2)c1C(=O)NC(=S)NNC(=O)c1ccncc1 | -1% | -15% | -1% | 4%[59 µM] | -22%
CNS(=O)(=O)c1cc(-c2c(C)nn3c2NC(=O)CCC3=O)ccc1C | . | -2% | . | . | .
C=CCNC(=S)N/N=C(\C)c1cccnc1 | -3% | -5% | 16µM* | -5% | -19%
C/C(=N\NC(=O)c1ccc(Cl)cc1)c1ccccn1 | -9% | 22% | 8% | . | 20%
NC(=O)Cn1ccc2cc(OCC3CCN(c4cc(NC5CC5)ncn4)CC3)cnc21 | . | 5%[176 µM] | . | . | .
Cc1onc(-c2ccccc2)c1C(=O)Nc1sc2c(c1C#N)CCC(C)C2 (configuration not stated) | 0% | -1% | -2% | ? | 3%

Source: PubChem BioAssay
